# Test results published in PubChem BioAssay.
# Active and inactive are the calls of the source.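 How the source made its calls, unless noted: active means fluorescence slope higher than the sample average by over 3 SD (cut at about -0.22 in these data, passing the limit was not always enough); inactive means the rest.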
# Experiments:
# [1] = inhibitors of TNFa-induced NFkB p65 translocation, primary screen, imaging, HUVEC, MLSMR starter and 10KST1 sets (AID 438;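 active means inhibition above 20% together with a positive visual image hit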;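 further: compound added about 3h40 before a 20 min TNFalpha stimulation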;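 on inhibition: signal is the nuclear over cytoplasmic p65 intensity ratio per well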); details: HUVEC TNFa-induced p65 nuclear translocation; cell count: measured here: nuclei count (cytotoxicity indicator), at 2.08 µM; inhibition: at 2 µM, stronger effect = higher value, 0% TNFa-plus-vehicle, 100% no-TNFa wells
# [2] = inhibitors of mutant huntingtin aggregation, primary screen, imaging, exon1htt(103Q)mCFP cells, high-content imaging (AID 483;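 active means visual image review flags a hit and inhibition of aggregation exceeds 20%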;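 further: compound exposure lasted 3 days before fixation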;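 on nuclei count: percent of the per-plate median nuclei count of sample wells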); details: exon1htt(103Q)mCFP cell line, aggregate imaging, at 2 µM; inhibition of aggregation: stronger effect = higher value; nuclei count: measured here: cell count, toxicity
# [3] = inhibitors of E-selectin induction by TNFa, primary screen, imaging, HUVEC, immunofluorescence, MLSMR starter and 10KST1 sets (AID 487;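 active means visually confirmed hit in the image check and inhibition above 20%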;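 on inhibition: signal is fraction of cell area covered by stained E-selectin grains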;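 on nuclei count: 100% = median nuclei count of all wells on the same plate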); details: HUVEC TNFalpha-induced E-selectin immunofluorescence imaging, at 2 µM; inhibition: stronger effect = higher value; nuclei count: measured here: cell number, toxicity
# [4] = target: Voltage-gated potassium channel subunit beta-2 (Rattus norvegicus) (UniProt P62483); test: KvBeta enzyme negative modulators, primary screen, biochemical, NADPH fluorescence (AID 622); details: recombinant KvBeta, 4-cyanobenzaldehyde reduction, at 10 µM, stronger effect = higher value;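 further: slope of raw intensity against log time taken from 70 to 1610 s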
# [5] = target: Voltage-gated potassium channel subunit beta-2 (Rattus norvegicus) (UniProt P62483); test: KvBeta positive modulators, primary screen, biochemical, NADPH fluorescence (AID 623;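 active means NADPH fluorescence slope more negative than the mean of all samples by about 3 SD, 99.7% confidence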;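 further: fluorescence intensity change per second fitted from 20 to 320 s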); details: Recombinant KvBeta, NADPH fluorescence decrease slope, 10 min; at 10 µM; stronger effect = lower value
# [6] = target: Alpha-2C adrenergic receptor (Homo sapiens) (UniProt P18825); test: modulators of alpha2C/GIRK thallium flux, primary screen, cell-based, HEK293 alpha2C/GIRK1/2 (AID 624;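 active means fluorescence slope after compound addition differing from the mean of all screened samples at 99.7% confidence, in either direction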;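 further: slope of fluorescence ratio to pre-addition baseline per second over 15 to 24 s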); details: thallium flux BTC fluorescence, at 10 µM, actives lie on both sides
# [7] = inhibitors of Sendai virus-induced IRF3 signaling, primary screen, TLR/RLR signaling modifier project, cell-based, Sendai virus stimulus, luciferase, 10K MLSCN set (AID 602276;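 active means inhibition at or above 50% at 10 µM; inactive means inhibition below 50%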;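 further: firefly luciferase from ISG56 promoter only with Renilla not read in this screen; 0% = Sendai virus plus DMSO and 100% = medium plus DMSO without virus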); details: HEK293 RL24 IRF3 luciferase reporter, at 10 µM, stronger effect = higher value
# [8] = inhibitors of poly I:C-induced TLR3 signaling, primary screen, cell-based, poly I:C stimulus, luciferase, 10K MLSCN set (AID 602277;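 active means inhibition of the reporter signal at or above 50%; inactive means inhibition below 50%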); details: HEK293-TLR3 RL24 IRF3 luciferase reporter, at 10 µM, stronger effect = higher value
# Alpha-2C adrenergic receptor (Homo sapiens), sequence (P18825 whole entry, looked up): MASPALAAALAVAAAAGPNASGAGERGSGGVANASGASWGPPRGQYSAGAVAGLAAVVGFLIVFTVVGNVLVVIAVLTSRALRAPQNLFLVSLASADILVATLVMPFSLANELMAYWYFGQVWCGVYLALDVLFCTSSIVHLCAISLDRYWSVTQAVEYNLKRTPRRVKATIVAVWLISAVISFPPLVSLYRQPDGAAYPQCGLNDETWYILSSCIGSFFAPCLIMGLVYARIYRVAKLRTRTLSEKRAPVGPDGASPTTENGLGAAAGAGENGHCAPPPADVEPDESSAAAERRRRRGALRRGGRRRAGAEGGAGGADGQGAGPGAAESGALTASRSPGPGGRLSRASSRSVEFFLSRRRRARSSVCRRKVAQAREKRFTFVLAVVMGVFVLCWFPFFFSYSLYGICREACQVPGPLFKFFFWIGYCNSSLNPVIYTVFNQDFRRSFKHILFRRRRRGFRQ
# Voltage-gated potassium channel subunit beta-2 (Rattus norvegicus), sequence (P62483 whole entry, looked up): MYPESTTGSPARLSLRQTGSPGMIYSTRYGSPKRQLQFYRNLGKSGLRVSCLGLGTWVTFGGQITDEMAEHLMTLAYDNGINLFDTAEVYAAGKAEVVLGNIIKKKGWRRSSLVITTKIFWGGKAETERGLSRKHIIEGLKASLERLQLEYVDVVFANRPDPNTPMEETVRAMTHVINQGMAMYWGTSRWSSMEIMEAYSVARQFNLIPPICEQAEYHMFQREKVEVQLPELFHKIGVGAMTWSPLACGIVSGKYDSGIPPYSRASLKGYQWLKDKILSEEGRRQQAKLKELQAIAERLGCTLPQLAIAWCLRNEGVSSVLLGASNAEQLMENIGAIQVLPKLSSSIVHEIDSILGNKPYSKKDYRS
Compound,cell count [1],inhibition [1],inhibition of aggregation [2],nuclei count [2],inhibition [3],nuclei count [3],fluorescence slope [4],NADPH fluorescence slope [5],slope [6],inhibition [7],inhibition [8]
COc1ccc(CCN2C(=O)CC(N3CCOCC3)C2=O)cc1 (stereo not drawn),665,-1.8% (inactive),-7.6% (inactive),100%,-57% (inactive),102%,-0.496 (inactive),-6.6e-05 (inactive),0.00402 (inactive),4.57% (inactive),-0.756% (inactive)
CCOc1ccccc1Nc1nnc(SCC(=O)N2CCCC2)s1,655,1% (inactive),12.1% (inactive),106%,-65.3% (inactive),100%,-0.609 (inactive),1.4e-05 (inactive),0.00607 (inactive),4.86% (inactive),12.3% (inactive)
O=C(c1ccc(Cl)cc1)N1CCCOC1,784,-9.7% (inactive),-49% (inactive),99.2%,-84.3% (inactive),111%,-0.32 (inactive),-4.9e-05 (inactive),0.00521 (inactive),10.5% (inactive),18.6% (inactive)
C=CCOC(=O)C1=C(C)NC(=O)NC1c1cn(-c2ccccc2)nc1-c1cccs1 (stereo not drawn),663,-18.8% (inactive),13.7% (inactive),87.3%,-7.6% (inactive),110%,-0.332 (inactive),-5.4e-05 (inactive),0.00533 (inactive),14.3% (inactive),14.3% (inactive)
CC(C)Cc1n[nH]c(=O)[nH]1,742,-25.9% (inactive),-10.2% (inactive),113%,-36.3% (inactive),120%,-0.543 (inactive),-3.9e-05 (inactive),0.00544 (inactive),-8.4% (inactive),1.42% (inactive)
O=C(O)C1CC=CCC1C(=O)Nc1cccc(F)c1 (stereo not drawn),446,5.9% (inactive),-9.5% (inactive),112%,0.8% (inactive),116%,-0.432 (inactive),-2.5e-05 (inactive),0.00329 (inactive),10.2% (inactive),31.8% (inactive)
COc1cccc(N(C(=O)c2ccco2)C(C(=O)NC2CCCC2)c2ccc(N(C)C)cc2)c1 (stereo not drawn),582,-1.6% (inactive),-38.4% (inactive),98.6%,5.4% (inactive),77.9%,-0.44 (inactive),-0.000142 (inactive),0.00648 (inactive),6.61% (inactive),15.9% (inactive)
Cc1cccc(-n2nnnc2SCc2csc(-c3ccccc3)n2)c1,413,2.9% (inactive),-8.3% (inactive),125%,-106% (inactive),127%,-0.502 (inactive),-3.3e-05 (inactive),0.00568 (inactive),9.28% (inactive),6.25% (inactive)
CCOc1ccc2nc(Nc3nc4c(c(=O)[nH]3)CCC4)nc(C)c2c1,612,0.8% (inactive),-12.1% (inactive),112%,-9.2% (inactive),110%,-0.429 (inactive),-5.3e-05 (inactive),0.00628 (inactive),-19.8% (inactive),-83.1% (inactive)
CC1(C)CC(=O)CC(C)(C)N1OC(=O)c1ccccn1,362,1% (inactive),-6.4% (inactive),97.7%,-4.9% (inactive),102%,-0.495 (inactive),2e-05 (inactive),0.00619 (inactive),-2.81% (inactive),25.3% (inactive)
CN1CCN(S(=O)(=O)c2ccc(NC(=O)c3ccc(F)cc3)cc2)CC1,624,0% (inactive),-2.2% (inactive),105%,-22.1% (inactive),85%,-0.424 (inactive),-2.3e-05 (inactive),0.00505 (inactive),0.12% (inactive),-12.3% (inactive)
CCOc1ccccc1C(=O)NCC(=O)OCC(=O)N1C(C)CCCC1C (stereo not drawn),683,-3.4% (inactive),-9.7% (inactive),103%,26.6% (inactive),112%,-0.615 (inactive),3e-05 (inactive),0.00593 (inactive),11.2% (inactive),17.1% (inactive)
O=C(O)Cc1ccccc1C(=O)O,685,-0.4% (inactive),0% (inactive),99.9%,-66.3% (inactive),142%,-0.491 (inactive),-5e-05 (inactive),0.00429 (inactive),13.7% (inactive),11.2% (inactive)
CC(C)=CCC(C)(C)C1OCCN1C(=O)c1ccccc1 (stereo not drawn),450,1.5% (inactive),1.2% (inactive),116%,10.2% (inactive),106%,-0.444 (inactive),2e-05 (inactive),0.00511 (inactive),8.82% (inactive),12.9% (inactive)
CCCCOc1ccccc1NC(=O)c1ccco1,334,11% (inactive),-21.3% (inactive),91.7%,-54.6% (inactive),122%,-0.517 (inactive),-4.6e-05 (inactive),0.00466 (inactive),18.5% (inactive),18.5% (inactive)
Cc1cc(C)n(C(=O)C23CC4CC(CC(C4)C2)C3)n1,448,0.9% (inactive),14.6% (inactive),102%,-12% (inactive),89.4%,-0.514 (inactive),-2.3e-05 (inactive),0.00607 (inactive),6.1% (inactive),17.9% (inactive)
COc1ccccc1-c1cc2nc(C)c(CCC(=O)NCc3ccco3)c(C)n2n1,688,-7.7% (inactive),-15.4% (inactive),115%,-41.8% (inactive),111%,-0.587 (inactive),-4.5e-05 (inactive),0.00963 (inactive),18.9% (inactive),16.6% (inactive)
COc1ccc(N2C(=O)C3C4C=CC(C4)C3C2=O)nn1 (stereo not drawn),719,-5.5% (inactive),-9.5% (inactive),100%,-182% (inactive),142%,-0.44 (inactive),-0.000108 (inactive),0.00628 (inactive),11.4% (inactive),23.1% (inactive)
COc1ccccc1C(=O)Nc1nc2ccc(S(C)(=O)=O)cc2s1,417,-6.5% (inactive),-0.8% (inactive),115%,-32.3% (inactive),132%,-0.241 (inactive),-6.6e-06 (inactive),0.00752 (inactive),-2.51% (inactive),-33.9% (inactive)
O=C1C2C3C=CC(C3)C2C(=O)N1Cc1ccccc1 (stereo not drawn),480,-9.2% (inactive),-2.3% (inactive),102%,40.2% (inactive),74.3%,-0.618 (inactive),-6.1e-05 (inactive),0.00345 (inactive),-1.99% (inactive),-2.25% (inactive)
CC(=O)Nc1nc2c(c3c1c(=O)oc1ccccc13)CC(C)CC2 (stereo not drawn),509,-11.6% (inactive),14.7% (inactive),61.9%,13.1% (inactive),82.7%,-0.457 (inactive),-1.3e-05 (inactive),0.00575 (inactive),12.8% (inactive),32.3% (inactive)
CCOc1ccccc1N(C(=O)c1ccco1)C(C(=O)NC1CCCC1)c1cccnc1 (stereo not drawn),634,-9.3% (inactive),12.2% (inactive),79.6%,10% (inactive),116%,-0.563 (inactive),2.3e-05 (inactive),0.00563 (inactive),-2.81% (inactive),13.5% (inactive)
CCCC1CCC(C(=O)Nn2cnc3ccccc3c2=O)CC1 (stereo not drawn),271,3.9% (inactive),17.1% (inactive),86.9%,33.8% (inactive),77.6%,-0.478 (inactive),2.4e-05 (inactive),0.00566 (inactive),6.74% (inactive),21.4% (inactive)
CCOc1ccc(OCC)c(NS(=O)(=O)c2ccc3c(c2)n(C)c(=O)c(=O)n3C)c1,291,-2.4% (inactive),0.8% (inactive),109%,-27.6% (inactive),107%,-0.432 (inactive),-4.6e-05 (inactive),0.00533 (inactive),10.9% (inactive),13% (inactive)
CCC(C)(C)NC(=O)CN(C(=O)c1snc(C(N)=O)c1N)c1ccc2c(c1)OCO2,688,-7.3% (inactive),0.7% (inactive),103%,-39.8% (inactive),120%,-0.517 (inactive),3.3e-05 (inactive),0.00589 (inactive),13.1% (inactive),14.6% (inactive)
COc1ccc(S(=O)(=O)NCc2ccc3c(c2)OCO3)cc1C(=O)O,379,-4.7% (inactive),-1.8% (inactive),120%,-41.3% (inactive),107%,-0.324 (inactive),-8.9e-06 (inactive),0.00676 (inactive),9.22% (inactive),20.8% (inactive)
CCOc1cc2oc(=O)c3c(c2cc1Cl)CCC3,400,-2.6% (inactive),5.2% (inactive),104%,-24.1% (inactive),106%,-0.482 (inactive),1.7e-05 (inactive),0.00626 (inactive),-5.28% (inactive),-30.2% (inactive)
C=CCSc1nnc(Cc2c(C)[nH]c3ccccc23)o1,800,3.5% (inactive),20.5% (inactive),92.7%,-15.9% (inactive),118%,-0.427 (inactive),-6e-05 (inactive),0.00499 (inactive),7.53% (inactive),15% (inactive)
